Test systems include SK-MEL-2 melanoma; EKVX NSCLC; UO-31 renal; TK-10 renal; ACHN renal; CAKI-1 renal; A498 renal; CCRF-CEM leukemia; MOLT-4 leukemia; SR leukemia; RPMI-8226 leukemia; OVCAR-8 ovarian; OVCAR-5 ovarian; OVCAR-4 ovarian; SK-OV-3 ovarian; IGROV1 ovarian; OVCAR-3 ovarian; HS 578T breast; NCI/ADR-RES ovarian; SN12C renal.
What all share (assay): NCI-60 one-dose screen, 48 h (100 = growth as untreated, 0 = no growth, -100 = all killed)
What all share (settings): 10 µM unless noted

Drawing on PubChem BioAssay (NCI), this text covers growth for 8 molecules.

The panel holds about 83,000 compounds, 20% with a hit somewhere; the sample as a whole holds those more often.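 A percent growth of 40 corresponds to 60% growth inhibition; 0 means no net growth; -100 means all cells died. Active threshold: below 10.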 A number with no mark means an inactive call. Calls of active or inactive are those of the source.

`Cc1cc2c(F)c(Oc3ncnc(Nc4ccc(N5C[C@@H](C)N[C@@H](C)C5)cc4)c3C#N)cc(F)c2[nH]1`: the growth was 96.9% in the experiment on SK-MEL-2 melanoma; 78.7% with EKVX NSCLC; 70% in the experiment on UO-31 renal; 70.9% with TK-10 renal; -12.2% (active) in the experiment with ACHN renal; 40.3% with CAKI-1 renal. Also, the growth in the experiment with A498 renal is 15.6%; with CCRF-CEM leukemia, 7.66% (active); in the experiment with MOLT-4 leukemia, -15.9% (active); in the experiment on SR leukemia, -26.4% (active); with RPMI-8226 leukemia, 2.98% (active); in the experiment on OVCAR-8 ovarian it was 25.6%. Also, the growth was 103% with OVCAR-5 ovarian; 16.2% in the experiment on OVCAR-4 ovarian; 92.8% in the experiment with SK-OV-3 ovarian; 73% in the experiment with IGROV1 ovarian; -29.6% (active) in the experiment with OVCAR-3 ovarian; 64% in the experiment on HS 578T breast. Besides, the growth in the experiment with NCI/ADR-RES ovarian is 50.6%.
Regarding `CC(C)n1nc(C#Cc2cccc3cc(-c4cccc(C(F)(F)F)c4)ncc23)c2c(N)ncnc21`, the growth was 42.8% in the experiment on SK-MEL-2 melanoma; 93.6% in the experiment with EKVX NSCLC; 86.1% in the experiment on SN12C renal; 85.1% with TK-10 renal; 68.7% in the experiment with ACHN renal; 86.8% with CAKI-1 renal. For the same molecule, the growth with A498 renal is 83.5%; in the experiment with MOLT-4 leukemia, 43.2%; in the experiment with RPMI-8226 leukemia it was 57.1%; in the experiment on OVCAR-8 ovarian it was 41.1%; in the experiment with OVCAR-5 ovarian, 86.1%; in the experiment with OVCAR-4 ovarian it was 78.8%. Besides, the growth is 91% in the experiment on SK-OV-3 ovarian; 72% in the experiment with IGROV1 ovarian; 91.2% with OVCAR-3 ovarian; 65.2% in the experiment on HS 578T breast; 82% in the experiment on NCI/ADR-RES ovarian.
With `O=C(/C=C/C12c3ccccc3C(c3ccccc31)C1C(=O)N(c3ccccc3)C(=O)C12)c1ccccc1` (centres undefined), the growth in the experiment with SK-MEL-2 melanoma was 24.5%; with EKVX NSCLC, 8.88% (active); with SN12C renal, 15%; in the experiment with TK-10 renal, 20.8%; with ACHN renal it was -15% (active); in the experiment with CAKI-1 renal, 45.8%. Moreover, the growth with CCRF-CEM leukemia was 9.95% (active); in the experiment on MOLT-4 leukemia, 11%; in the experiment with SR leukemia, 14.2%; in the experiment on RPMI-8226 leukemia, 1% (active); with OVCAR-8 ovarian it was 27.4%; in the experiment with OVCAR-5 ovarian it was -12.7% (active). Also, the growth in the experiment with OVCAR-4 ovarian was 34.1%; in the experiment on IGROV1 ovarian, -24.5% (active); with OVCAR-3 ovarian, -61.9% (active); with HS 578T breast it was 20.7%; in the experiment on NCI/ADR-RES ovarian it was 14.2%.
Turning to `CCCCC1COc2cccc3c(SCC(=O)N(C)c4cccc(Cl)c4)cc[n+]1c23` (centres undefined), the growth is 105% in the experiment on SK-MEL-2 melanoma; 113% in the experiment with EKVX NSCLC; 94.4% with SN12C renal; 110% with TK-10 renal; 101% in the experiment with ACHN renal; 102% with CAKI-1 renal. For the same molecule, the growth in the experiment with A498 renal was 106%; in the experiment on CCRF-CEM leukemia it was 105%; in the experiment on MOLT-4 leukemia, 109%; in the experiment with SR leukemia, 100%; with OVCAR-8 ovarian, 118%; with OVCAR-5 ovarian it was 109%. The growth in the experiment on OVCAR-4 ovarian was 129%; in the experiment with SK-OV-3 ovarian, 108%; in the experiment with IGROV1 ovarian, 112%; in the experiment with OVCAR-3 ovarian, 121%; with HS 578T breast, 109%; in the experiment on NCI/ADR-RES ovarian, 111%.
As for `NS(=O)(=O)Oc1ccc(-c2sc3cc(O)ccc3c2C(=O)c2ccc(OCCN3CCCCC3)cc2)cc1`, the growth is 84% in the experiment on SK-MEL-2 melanoma; 72.3% in the experiment on EKVX NSCLC; 69.1% in the experiment on SN12C renal; 72.4% with TK-10 renal; 60.9% with ACHN renal; 49.3% in the experiment with CAKI-1 renal. The growth in the experiment with CCRF-CEM leukemia is 25.9%; in the experiment on MOLT-4 leukemia it was 11%; in the experiment on SR leukemia, 4.91% (active); in the experiment with OVCAR-8 ovarian, 63.9%; in the experiment with OVCAR-5 ovarian, 87.2%; in the experiment with OVCAR-4 ovarian, 58.4%. Moreover, the growth is 75.6% in the experiment with IGROV1 ovarian, 62.6% with OVCAR-3 ovarian, 37.8% with HS 578T breast and 80.4% in the experiment on NCI/ADR-RES ovarian.
On to `COc1ccc(/C=C2\COc3ccc(O)cc3C2=O)cc1OC`, for which the growth with SK-MEL-2 melanoma is 97.1%; in the experiment with EKVX NSCLC, 96.3%; in the experiment on SN12C renal, 59.3%; with TK-10 renal, 93.1%; in the experiment with ACHN renal, 73%; in the experiment on CAKI-1 renal, 62.3%. The growth was 90.6% with A498 renal; 3.05% (active) in the experiment on CCRF-CEM leukemia; 48% in the experiment on MOLT-4 leukemia; 1.44% (active) in the experiment with SR leukemia; 46.4% with OVCAR-8 ovarian; 86.8% in the experiment with OVCAR-5 ovarian. For the same molecule, the growth with OVCAR-4 ovarian was 92.8%; with SK-OV-3 ovarian it was 93.1%; in the experiment with IGROV1 ovarian, 89.5%; in the experiment on OVCAR-3 ovarian, 28.4%; in the experiment with HS 578T breast, 80.4%; in the experiment on NCI/ADR-RES ovarian it was 98.4%.
As to `CC(=O)c1cc2c(o1)C(=O)c1ccccc1C2=O`, the growth was -69.4% (active) with SK-MEL-2 melanoma; -81% (active) in the experiment on EKVX NSCLC; -81.2% (active) with SN12C renal; -96.4% (active) in the experiment on TK-10 renal; -98.3% (active) in the experiment on ACHN renal; -98.4% (active) in the experiment with CAKI-1 renal. In addition, the growth in the experiment with CCRF-CEM leukemia is -74.8% (active); in the experiment on MOLT-4 leukemia, -43% (active); in the experiment on SR leukemia it was 1.01% (active); in the experiment with RPMI-8226 leukemia it was -44% (active); in the experiment on OVCAR-8 ovarian, -43.8% (active); in the experiment with OVCAR-5 ovarian, -86.1% (active). Further, the growth was -96.9% (active) with OVCAR-4 ovarian; -66.9% (active) with IGROV1 ovarian; -85.5% (active) in the experiment with OVCAR-3 ovarian; -23.7% (active) in the experiment with HS 578T breast; -13.2% (active) in the experiment on NCI/ADR-RES ovarian.
In the case of `COc1ccc(/C=N/NC(=O)Cn2c(-c3ccc(S(C)(=O)=O)cc3)nc3cc(Cl)ccc32)cc1`, the growth in the experiment with SK-MEL-2 melanoma was 21.2%; in the experiment with EKVX NSCLC it was 25.3%; in the experiment on SN12C renal, 27.3%; with TK-10 renal, 36.8%; with ACHN renal it was 30.3%; in the experiment on CAKI-1 renal, 42%. Also, the growth is 21.4% in the experiment on A498 renal; 12.9% in the experiment with MOLT-4 leukemia; 9.21% (active) in the experiment with RPMI-8226 leukemia; 19.7% with OVCAR-8 ovarian; 36.8% with OVCAR-5 ovarian; 55.5% with OVCAR-4 ovarian. The growth is 12.6% in the experiment with SK-OV-3 ovarian; 33.3% in the experiment with IGROV1 ovarian; -1.53% (active) in the experiment on OVCAR-3 ovarian; 36.8% with HS 578T breast; 5.86% (active) in the experiment with NCI/ADR-RES ovarian.
